# According to PubChem BioAssay (Tox21):
# Values without a mark were called inactive. Activity calls are given as the source filed them. The call rests on the fitted dose curve; in most records, active means well fitted activation curve with a large enough effect in the repeat runs; inconclusive means weak or mixed curves; inactive means flat fitted curve, though single readings scatter.
# Target: KiSS-1 receptor (Homo sapiens) (UniProt Q969F8)
# Assay: Human kisspeptin (KISS1R) small molecule agonists, calcium flux assay in KISS1R-HEK293 cells (AID 1920064)
# Settings: KISS1R-HEK293, calcium flux fluorescence, agonist; series mostly up to 76.8 µM; activation: at the top concentration
# From the text: National Center for Advancing Translational Sciences [NCATS]
# Division of Preclinical Innovation [DPI]
# U.S. Environmental Protection Agency [EPA]
# National Institutes of Environmental Health Sciences [NIEHS]
# National Toxicology Program [NTP]
# U.S. Food and Drug Administration [FDA]
# Kisspeptin and its receptor KISS1R play key roles in mammalian reproduction due to their involvement in the onset of puberty and control of the hypothalamic-pituitary-gonadal axis such as regulates GnRH release from the hypothalamus. The kisspeptin/KISS1R system also plays a direct role in peripheral organs (including the ovary, testis, uterus, and placenta) and is implicated in reproductive diseases such as miscarriage and polycystic ovary syndrome (PCOS). Abnormal KISS1R activity is associated with abnormal puberty, infertility, endometriosis, and hormone-dependent tumors. The KISS1 receptor (KISS1R, also called GPR54), a G-protein-coupled receptor (GPCR), acts (through phospholipase C) to increase intracellular inositol trisphosphate and then release intracellular calcium stores. Cell-based KISS1R-HEK293 assay is using HEK293 cells that have been genetically engineered to express the human KISS1R, which activity can be measured by calcium signaling. A compound/drug can activate (agonist) KISS1R that can be monitored by levels of intracellular calcium.
# KISS1R-HEK293 cells developed by Codex Corp contain human KISS1R gene, which was stably integrated into HEK 293 cells. The compound activation can be detected by fluorescence intensity via calcium flux assay. This cell line has been used to screen the Tox21 10K compound library to identify agonists of KISS1R.
# KISS1R-Hek293 cells were dispensed at 1500 cells/4uL/well in 1536-well black wall/clear bottom plates using a multidrop dispenser. After the assay plates were incubated at a 37 C/5% CO2 incubator for 18 hours, 4 microL of Calcium Dye Solution was added to each well. The plates were incubated at 37 C for 1 hour. And then 23 nL of compounds dissolved in DMSO, positive controls, or DMSO only was transferred to the assay plate by a pin tool station. The fluorescence intensity in the plates was measured using FDSS 7000EX kinetic plate reader with a filter set of Ex/Em=480/540 for 3 min at 1 sec intervals. Each test compound was measured at 15 concentrations and in triplicates.
# On the % scale 0 is the no-effect control and ±100 the full control effect.
# KiSS-1 receptor (Homo sapiens), sequence (Q969F8 whole entry, looked up): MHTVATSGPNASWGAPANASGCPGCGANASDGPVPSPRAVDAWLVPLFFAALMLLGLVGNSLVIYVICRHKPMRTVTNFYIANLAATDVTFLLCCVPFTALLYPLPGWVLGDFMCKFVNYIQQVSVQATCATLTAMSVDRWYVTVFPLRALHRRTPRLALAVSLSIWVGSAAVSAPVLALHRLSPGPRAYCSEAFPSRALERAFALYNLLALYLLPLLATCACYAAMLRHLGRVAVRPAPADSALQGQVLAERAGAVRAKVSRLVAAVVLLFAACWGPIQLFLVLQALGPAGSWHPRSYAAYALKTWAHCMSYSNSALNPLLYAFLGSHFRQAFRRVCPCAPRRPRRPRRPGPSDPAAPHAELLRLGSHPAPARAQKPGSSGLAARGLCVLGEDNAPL
SMILES,activation,Potency
CC(C)CO,-0.213%,–
Cc1cc(C(C#N)c2ccc(Cl)cc2)c(Cl)cc1NC(=O)c1cc(I)cc(I)c1O (stereo not given),3.66% [at 35.3 µM],–
CC1CN(c2ccccc2)NC1=O (stereo not given),-1.36%,–
NC(=O)Nc1nc2ccccc2[nH]1,3.93%,–
CC1C2CC(CC2C2CCCC(O)C2)C1(C)C (stereo not given),6.88%,–
CCCCCCCC/C=C\CCCCCCCC(=O)OCCO,-1.3%,–
CCOC(=O)C(F)(F)F,-1.24%,–
CN(C)[C@@H](CCOc1cccc2ccccc12)c1ccccc1,4.11% [at 35.3 µM],–
CCCCCCCOC(=O)CCC,-1.45%,–
CC(C)(c1ccccc1)c1ccccc1,-0.98%,–
COC(=O)/C=C(\C)CCC=C(C)C,0.466%,–
CCc1ccccc1,5.77%,–
CCOC(=O)OCC,-1.56%,–
CCCOC(OCCC)OCCC,-1.57%,–
O=C(O)CC(=O)C(=O)O,2.03%,–
N/C(=N\N=C\c1ccc(Cl)cc1)N/N=C/c1ccc(Cl)cc1,0.854% [at 35.3 µM],–
C#C[C@]1(O)CC[C@H]2[C@@H]3CCc4cc(OC5CCCC5)ccc4[C@H]3CC[C@@]21C,3.47% [at 35.3 µM],–
N#CCCOCCC#N,1.89%,–
O=C1CCCCCN1SSN1CCCCCC1=O,0.0432%,–
c1ccc(CN(Cc2ccccc2)Cc2ccccc2)cc1,-1.54%,–

SMILES,activation,Potency
O=C1C=CC(=O)N1,-1.31%,–
O=CNc1ccccc1,0.716%,–
O=C(O)CCc1nc(-c2ccccc2)c(-c2ccccc2)o1,0.292% [at 35.3 µM],–
CCC(C)O (stereo not given),-0.504%,–
O=C(CS)OCCOC(=O)CS,2.67%,–
CCOC(=O)C1=C(C)NC(C)=C(C(=O)OCC)C1c1ccccc1/C=C/C(=O)OC(C)(C)C,5.33% [at 35.3 µM],–
Brc1c2ccccc2c(Br)c2ccccc12,0.391% [at 6.97 µM],–
OC(CCN1CCCCC1)(c1ccccc1)C1CCCCC1 (stereo not given),8.57% [at 35.3 µM],–
CCCNCCC,2.54%,–
CCO/C=C1\N=C(c2ccccc2)OC1=O,3.29%,–
CCCCCCCCOC(=O)c1ccc(O)cc1,–,inactive
O=C(c1ccccc1)c1ccccc1,–,inactive
O=C(CCCCCCC(=O)Nc1ccccc1)NO,-2.1% [at 35.3 µM],–
N#Cc1ccc(C(c2ccc(C#N)cc2)n2cncn2)cc1,-1.13% [at 35.3 µM],–
NC(CSCC(=O)O)C(=O)O (stereo not given),-0.964% [at 35.3 µM],–
Brc1c(NC2=NCCN2)ccc2nccnc12,-1.38% [at 35.3 µM],–
O=C(NO)C1(NS(=O)(=O)c2ccc(Oc3ccc(F)cc3)cc2)CCOCC1,-1.87%,–
CC(C)OC(=O)c1ccccc1C(=O)OC(C)C,-1.11%,–
CC/C=C1/OC(=O)c2ccccc21,-2.73%,–
COc1nccnc1NS(=O)(=O)c1ccc(N)cc1,-0.0083% [at 35.3 µM],–
